# Results: article PMC7862700, “An all-to-all approach to the identification of sequence-specific readers for epigenetic DNA modifications on cytosine”
# Tests used:
# Assay in all cases: DAPPL (digital affinity profiling via proximity ligation, sequencing); 10 mM Tris-HCl pH 7.5, 50 mM NaCl, 1 mM DTT, 4% glycerol, room temperature, 30 min; GST-TFs on glutathione beads, 16-mer random dsDNA library, 0.1% formaldehyde crosslink after washing; high values mean tight binding
# Settings in all cases: protein: recombinant; tags: N-terminal GST; dsDNA, one strand shown
# FLI1 = target: T1, FLI1 (Homo sapiens, UniProt Q01543 1-452)
# T1 sequence: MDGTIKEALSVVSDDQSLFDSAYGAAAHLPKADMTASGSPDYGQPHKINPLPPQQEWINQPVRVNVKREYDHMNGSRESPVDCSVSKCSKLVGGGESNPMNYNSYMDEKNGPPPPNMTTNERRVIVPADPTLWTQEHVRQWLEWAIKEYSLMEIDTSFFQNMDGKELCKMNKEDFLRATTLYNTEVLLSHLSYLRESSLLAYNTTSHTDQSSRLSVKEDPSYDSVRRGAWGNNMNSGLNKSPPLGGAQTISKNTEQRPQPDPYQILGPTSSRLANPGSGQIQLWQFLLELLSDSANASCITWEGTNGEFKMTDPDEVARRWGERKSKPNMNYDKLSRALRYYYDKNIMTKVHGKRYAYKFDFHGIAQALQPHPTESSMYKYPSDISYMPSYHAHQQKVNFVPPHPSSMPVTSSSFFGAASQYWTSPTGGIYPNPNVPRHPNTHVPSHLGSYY
# In short: (§1)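 Human transcription factors fused to GST were expressed in yeast, captured on glutathione beads, given DNA barcodes and pooled with a GST-only negative control. Pools were incubated with 200 nmole of a 16-mer random double-stranded DNA library in Tris/NaCl/DTT/glycerol buffer at room temperature for 30 min. They were then washed, crosslinked with 0.1% formaldehyde, proximity-ligated (BsaI/T4 ligase, 1 h, 37 °C), PCR-amplified and sequenced on an Illumina NextSeq500. Binding signal is each 6-mer's read frequency for a factor divided by its frequency for the GST control.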
# ELK1 = target: T2, ELK1 (Homo sapiens, UniProt P19419 1-428)
# T2 sequence: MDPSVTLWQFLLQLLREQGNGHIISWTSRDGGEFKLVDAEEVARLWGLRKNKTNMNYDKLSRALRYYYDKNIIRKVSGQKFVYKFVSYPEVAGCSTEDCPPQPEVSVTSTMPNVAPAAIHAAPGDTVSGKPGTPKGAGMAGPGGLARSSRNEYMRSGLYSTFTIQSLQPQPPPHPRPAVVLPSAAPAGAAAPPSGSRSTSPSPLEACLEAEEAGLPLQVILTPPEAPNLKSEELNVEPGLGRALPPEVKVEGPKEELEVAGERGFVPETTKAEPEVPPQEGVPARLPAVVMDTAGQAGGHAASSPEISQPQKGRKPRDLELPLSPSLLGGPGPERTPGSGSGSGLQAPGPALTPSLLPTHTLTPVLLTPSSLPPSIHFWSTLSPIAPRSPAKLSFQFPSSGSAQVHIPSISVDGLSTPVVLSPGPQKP
# In short: as §1
# GABPA = target: T3, GABPA (Homo sapiens, UniProt Q06546 1-454)
# T3 sequence: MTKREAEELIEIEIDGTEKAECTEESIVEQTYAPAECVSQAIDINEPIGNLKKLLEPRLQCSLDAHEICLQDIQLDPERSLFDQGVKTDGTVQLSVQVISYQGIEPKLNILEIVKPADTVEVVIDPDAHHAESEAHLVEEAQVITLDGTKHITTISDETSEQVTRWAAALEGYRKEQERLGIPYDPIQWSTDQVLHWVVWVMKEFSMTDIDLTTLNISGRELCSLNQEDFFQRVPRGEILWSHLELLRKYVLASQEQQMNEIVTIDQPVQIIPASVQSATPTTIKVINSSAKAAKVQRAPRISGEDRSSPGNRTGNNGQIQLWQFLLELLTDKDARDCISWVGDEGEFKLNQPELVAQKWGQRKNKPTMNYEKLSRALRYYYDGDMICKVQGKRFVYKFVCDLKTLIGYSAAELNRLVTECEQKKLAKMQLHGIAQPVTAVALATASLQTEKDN
# In short: as §1
# ERG = target: T4, ERG (Homo sapiens, UniProt P11308 1-479)
# T4 sequence: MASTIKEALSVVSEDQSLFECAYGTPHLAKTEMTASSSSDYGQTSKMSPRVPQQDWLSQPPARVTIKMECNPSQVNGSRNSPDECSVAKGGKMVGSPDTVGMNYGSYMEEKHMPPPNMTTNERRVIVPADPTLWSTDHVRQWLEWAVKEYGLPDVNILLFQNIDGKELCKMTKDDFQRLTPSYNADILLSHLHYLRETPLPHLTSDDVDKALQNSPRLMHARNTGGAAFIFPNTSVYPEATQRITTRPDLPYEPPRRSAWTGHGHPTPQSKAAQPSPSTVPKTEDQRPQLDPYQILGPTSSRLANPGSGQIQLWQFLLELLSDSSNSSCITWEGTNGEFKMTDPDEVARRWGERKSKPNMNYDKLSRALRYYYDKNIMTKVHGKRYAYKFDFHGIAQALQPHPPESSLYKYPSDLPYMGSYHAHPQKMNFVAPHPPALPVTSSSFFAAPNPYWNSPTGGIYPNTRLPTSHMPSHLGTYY
# In short: as §1
# ELF1 = ELF1 (Homo sapiens, UniProt P32519 1-619)
# In short: as §1
# EHF = target: T5, EHF (Homo sapiens, UniProt Q9NZC4 1-300)
# T5 sequence: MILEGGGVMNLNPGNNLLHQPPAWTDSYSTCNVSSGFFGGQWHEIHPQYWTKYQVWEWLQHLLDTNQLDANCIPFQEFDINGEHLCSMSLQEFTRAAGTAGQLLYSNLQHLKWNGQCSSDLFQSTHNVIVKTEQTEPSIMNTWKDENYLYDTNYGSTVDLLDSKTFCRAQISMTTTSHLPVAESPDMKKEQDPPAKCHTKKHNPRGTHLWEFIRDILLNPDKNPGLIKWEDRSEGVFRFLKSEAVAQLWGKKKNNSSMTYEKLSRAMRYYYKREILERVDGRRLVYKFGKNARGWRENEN
# In short: as §1
# SPIB = SPIB (Homo sapiens, UniProt Q01892 1-262)
# In short: as §1
# ELK3 = target: T6, ELK3 (Homo sapiens, UniProt P41970 1-407)
# T6 sequence: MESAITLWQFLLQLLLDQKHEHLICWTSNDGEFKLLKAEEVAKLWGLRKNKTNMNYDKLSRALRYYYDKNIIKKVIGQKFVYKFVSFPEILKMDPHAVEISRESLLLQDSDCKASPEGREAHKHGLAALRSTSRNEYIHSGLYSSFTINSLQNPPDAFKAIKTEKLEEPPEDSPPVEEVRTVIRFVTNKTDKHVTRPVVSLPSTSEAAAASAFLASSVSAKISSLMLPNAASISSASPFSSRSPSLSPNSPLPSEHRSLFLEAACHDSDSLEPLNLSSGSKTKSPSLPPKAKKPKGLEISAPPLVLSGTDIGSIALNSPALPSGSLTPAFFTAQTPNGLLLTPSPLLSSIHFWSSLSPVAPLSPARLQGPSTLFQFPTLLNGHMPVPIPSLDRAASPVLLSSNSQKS
# In short: as §1
# SPIC = target: T7, SPIC (Homo sapiens, UniProt Q8N5J4 1-248)
# T7 sequence: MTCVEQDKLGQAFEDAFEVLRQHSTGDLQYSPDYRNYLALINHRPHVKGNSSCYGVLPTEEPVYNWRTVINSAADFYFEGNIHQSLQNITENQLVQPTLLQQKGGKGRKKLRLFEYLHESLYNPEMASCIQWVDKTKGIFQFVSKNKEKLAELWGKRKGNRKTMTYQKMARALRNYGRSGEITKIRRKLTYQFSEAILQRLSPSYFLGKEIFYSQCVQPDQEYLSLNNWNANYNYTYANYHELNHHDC
# In short: as §1
# ELF4 = ELF4 (Homo sapiens, UniProt Q99607 1-663)
# In short: as §1
# SPIB, sequence (Q01892 whole entry): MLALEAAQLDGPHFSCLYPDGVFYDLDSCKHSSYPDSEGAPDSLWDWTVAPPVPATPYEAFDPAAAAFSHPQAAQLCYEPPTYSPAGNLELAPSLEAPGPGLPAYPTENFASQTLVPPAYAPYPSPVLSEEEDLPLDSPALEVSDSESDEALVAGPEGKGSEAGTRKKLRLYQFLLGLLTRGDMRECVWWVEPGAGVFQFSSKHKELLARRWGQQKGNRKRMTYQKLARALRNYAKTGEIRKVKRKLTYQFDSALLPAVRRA
# ELF1, sequence (P32519 whole entry): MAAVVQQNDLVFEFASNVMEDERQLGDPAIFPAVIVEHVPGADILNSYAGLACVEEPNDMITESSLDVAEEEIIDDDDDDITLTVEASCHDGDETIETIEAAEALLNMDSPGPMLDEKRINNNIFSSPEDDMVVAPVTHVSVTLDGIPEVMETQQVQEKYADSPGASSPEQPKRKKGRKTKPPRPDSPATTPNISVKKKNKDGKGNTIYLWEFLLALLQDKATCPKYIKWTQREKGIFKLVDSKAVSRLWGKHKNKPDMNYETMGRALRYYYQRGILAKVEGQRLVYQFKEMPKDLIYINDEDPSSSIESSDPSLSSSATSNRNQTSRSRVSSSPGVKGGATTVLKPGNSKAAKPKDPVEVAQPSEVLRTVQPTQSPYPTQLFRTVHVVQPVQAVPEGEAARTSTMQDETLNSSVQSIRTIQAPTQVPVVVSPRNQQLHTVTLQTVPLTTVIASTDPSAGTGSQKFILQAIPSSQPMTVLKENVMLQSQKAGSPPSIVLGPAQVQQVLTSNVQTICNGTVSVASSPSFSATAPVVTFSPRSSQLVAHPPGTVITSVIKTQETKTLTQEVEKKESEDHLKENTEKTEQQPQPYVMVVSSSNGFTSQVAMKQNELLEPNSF
# ELF4, sequence (Q99607 whole entry): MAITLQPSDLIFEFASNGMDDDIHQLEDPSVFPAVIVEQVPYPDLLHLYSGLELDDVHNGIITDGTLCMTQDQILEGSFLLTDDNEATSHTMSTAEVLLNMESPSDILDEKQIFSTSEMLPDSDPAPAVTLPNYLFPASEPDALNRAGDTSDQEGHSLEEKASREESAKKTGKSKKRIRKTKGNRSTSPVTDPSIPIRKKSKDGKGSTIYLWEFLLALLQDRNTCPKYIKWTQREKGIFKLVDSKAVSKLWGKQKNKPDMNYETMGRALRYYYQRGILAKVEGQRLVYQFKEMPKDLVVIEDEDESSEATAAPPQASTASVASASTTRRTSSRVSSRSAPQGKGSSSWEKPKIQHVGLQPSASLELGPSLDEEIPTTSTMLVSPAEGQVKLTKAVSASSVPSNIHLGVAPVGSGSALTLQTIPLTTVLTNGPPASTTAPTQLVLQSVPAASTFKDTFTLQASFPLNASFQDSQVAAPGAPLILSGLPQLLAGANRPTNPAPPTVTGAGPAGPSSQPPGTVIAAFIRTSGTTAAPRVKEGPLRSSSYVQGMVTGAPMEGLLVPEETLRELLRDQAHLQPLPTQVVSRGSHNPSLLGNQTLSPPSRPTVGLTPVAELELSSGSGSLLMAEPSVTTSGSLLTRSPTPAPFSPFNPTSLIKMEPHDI
sequence,measurement,setting,value
CGTTGC,binding signal,FLI1,"1.09 fold enrichment (6-mer frequency, TF over GST control)"
same,binding signal,ELK1,"1.19 fold enrichment (6-mer frequency, TF over GST control)"
same,binding signal,GABPA,"1.04 fold enrichment (6-mer frequency, TF over GST control)"
same,binding signal,ERG,"1.06 fold enrichment (6-mer frequency, TF over GST control)"
same,binding signal,ELF1,"1.11 fold enrichment (6-mer frequency, TF over GST control)"
same,binding signal,EHF,"1.07 fold enrichment (6-mer frequency, TF over GST control)"
same,binding signal,SPIB,"1.18 fold enrichment (6-mer frequency, TF over GST control)"
same,binding signal,ELK3,"1.04 fold enrichment (6-mer frequency, TF over GST control)"
same,binding signal,SPIC,"1.25 fold enrichment (6-mer frequency, TF over GST control)"
same,binding signal,ELF4,"1.06 fold enrichment (6-mer frequency, TF over GST control)"
